The text below walks through data of PubChem BioAssay (EPA / NIEHS).

SMILES strings stand for the structures. Inconclusive results are not listed. Active and inactive are the calls of the source. The calls were made as follows, unless noted: active = hit-call score of the fitted dose curve at least 0.9, where 1 is the maximum; inconclusive = response in the unintended direction; inactive = score below 0.9.

Experiment [1] is described as follows: STM_H9_CystineISnorm_perc: Stemina devTOX quickPredict H9 human embryonic stem cell (hESC)-based Assay for Cystine (CYSS) Metabolite Biomarker, Normalized (AID 2283713; active = hit-call score of the fitted dose curve at least 0.9, where 1 is the maximum; inactive = score below 0.9). The essentials:
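Cells are held undifferentiated and treated for 72h, receiving fresh medium with compound every 24h. Cystine secreted during the final day is quantified by UPLC-HRMS against a labeled spike-in, then expressed relative to the DMSO vehicle median.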

Experiment [2] can be described thus: STM_H9_OrnCyssISnorm_ratio: Stemina devTOX quickPredict H9 human embryonic stem cell (hESC)-based Assay for Ornithine (ORN):Cystine (CYSS) Ratio (AID 2283714). The essentials:
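UPLC-HRMS of spent media: ORN/CYSS ratio of internal-standard-normalized percentages, DMSO (0.1%) baseline. Pluripotent H9 hESCs, 72h exposure, daily re-dosing with fresh media; last 24h media collected.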

Experiment [3] can be described thus: CEETOX_H295R_MTT_cell_viability: Viability Assessment in the CeeTox HT-H295R MTT Assay (AID 2283718; active = hit-call score of the fitted dose curve at least 0.9, where 1 is the maximum; inactive = score below 0.9;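 as to AC50: curve fitted both ways so AC50 may mark viability loss or gain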). Summed up:
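Human H295R adrenal cells, prestimulated 48 h with 10 uM forskolin, were exposed 48 h to chemicals in 0.1% DMSO. Viability was measured in the same wells by MTT (0.5 mg/ml, 4 h, 37 C), absorbance 570/650 nm, as percent of controls.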

A short description of experiment [4]: Tanguay_ZF_120hpf_ActivityScore_legacy: (Legacy) Oregon State University Tanguay Lab 120 Hour Post-fertilization zebrafish Assay Score for Activity (AID 2283742). The essentials:
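Dechorionated 5D embryos, one per well, static exposure 6–120 hpf, 28C, sealed and dark; final DMSO 0.64% (vol/vol). Brightfield binary scoring of mortality plus 18 endpoints; gain-of-signal fit versus DMSO baseline.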

Experiment [5] in a line: ACEA_AR_agonist_AUC_viability: ACEA Biosciences xCELLigence Real-Time Cell Analysis on Androgen Receptor Agonism for Viability (AID 2283775).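 As to AC50: viability read 80 hours after compound addition.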 Summed up: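 22Rv1 cells; impedance growth kinetics; 8-pt 1:4 dilutions from 100 uM top final, ≤0.5% DMSO; n = 2; 80 h read; AUC viability, loss-of-signal vs DMSO.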
The nature of experiment [6]: CCTE_Padilla_ZF_144hpf_TERATOSCORE: (Legacy) CCTE's 144 Hour Post-fertilization zebrafish Assay Teratoscore, Padilla Lab (AID 2283679; active = hit-call score of the fitted dose curve at least 0.9, where 1 is the maximum; inactive = score below 0.9;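 as to AC50: zebrafish embryos with chorions exposed by immersion from 6-8 hpf to 5 dpf with daily renewal; teratogenicity score from eye scoring of death hatching and malformations at 144 hpf; higher score means more developmental defects relative to DMSO baseline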). The essentials:
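Larvae scored by eye at 144 hpf for death, hatching and malformations after a day in clean Hanks'. Before that, daily-renewed exposure at 80 uM (0.4% DMSO, 26C) from roughly 6-8 hpf through 5 dpf, 4 embryos per chemical.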

Experiment [7] concerns the target Luciferin 4-monooxygenase (Photinus pyralis) (UniProt P08659). The experiment is described as follows: CCTE_Simmons_QuantiLum_inhib_2: CCTE's Firefly Luciferase Inhibition Assay, Simmons Lab (AID 2283767).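 As to AC50: potency for inhibitors that lower luciferase luminescence relative to DMSO.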 The essentials: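 First, 5 ng purified luciferase in phosphate buffer with BSA is dispensed per well. Next, test chemicals (5 nM to 87.5 uM final, 0.5% DMSO) are added and incubated 30 min at 37C in darkness. Finally, luciferin reagent is injected and luminescence read kinetically.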

Sequence of Luciferin 4-monooxygenase (Photinus pyralis) (P08659 whole entry, looked up): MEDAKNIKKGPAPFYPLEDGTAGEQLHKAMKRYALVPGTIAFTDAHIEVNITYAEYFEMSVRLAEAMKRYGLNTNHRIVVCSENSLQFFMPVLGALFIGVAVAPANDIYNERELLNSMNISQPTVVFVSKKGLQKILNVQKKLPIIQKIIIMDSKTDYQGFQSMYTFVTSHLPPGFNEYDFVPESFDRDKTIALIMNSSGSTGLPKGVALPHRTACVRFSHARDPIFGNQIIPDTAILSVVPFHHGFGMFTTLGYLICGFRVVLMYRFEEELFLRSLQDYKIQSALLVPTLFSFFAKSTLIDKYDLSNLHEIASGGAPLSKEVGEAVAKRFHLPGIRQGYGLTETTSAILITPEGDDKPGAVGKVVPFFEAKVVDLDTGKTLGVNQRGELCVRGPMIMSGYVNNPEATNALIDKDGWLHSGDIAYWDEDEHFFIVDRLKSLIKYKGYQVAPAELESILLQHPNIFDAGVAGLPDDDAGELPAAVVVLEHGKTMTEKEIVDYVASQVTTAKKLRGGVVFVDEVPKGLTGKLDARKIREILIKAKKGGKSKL

The term AC50 denotes the concentration at which the activity in the assay is half-maximal. Regarding `CCc1ccc(CCOc2ccc(CC3SC(=O)NC3=O)cc2)nc1` (stereo unspecified), the results for the AC50 in experiment [1], in experiment [2] and in experiment [5] were 88.9 µM (active), 84.5 µM (active) and 50 µM (active), respectively. The compound was called inactive in experiment [3] and in experiment [4].
With `COCC(C)O` (stereo unspecified), the call in experiment [6], in experiment [4] and in experiment [5] was inactive.
For the compound `OC1CCCCC1`, the result in experiment [6], in experiment [4] and in experiment [5] was inactive.
As to `CC(=O)CC(C)(C)O`, the call in experiment [6], in experiment [4] and in experiment [5] was inactive.
For `CCCCOCCO`, the outcome in experiment [6], in experiment [4] and in experiment [5] was inactive.
On to `COCC(C)OCC(C)O` (stereo unspecified), for which the result in experiment [4] and in experiment [5] was inactive.
In the case of `OCCC(F)(F)C(F)(F)C(F)(F)C(F)(F)C(F)(F)C(F)(F)F`, the compound was classed as inactive in experiment [6], in experiment [4] and in experiment [5].
For the compound `CCCCCCCC(=O)O`, the compound was classed as inactive in experiment [4] and in experiment [5].
For `CCCCC(CC)COC(=O)CCCCC(=O)OCc1ccccc1` (stereo unspecified), the call in experiment [4] and in experiment [5] was inactive.
As to `CCCCCCCCCCCCCCCS(=O)(=O)Oc1ccccc1`, the call in experiment [3], in experiment [4] and in experiment [5] was inactive.
For the compound `CCCCCCCCC(=O)O`, the result in experiment [3], in experiment [4] and in experiment [5] was inactive.
As for `OC1CCC(C2CCCCC2)CC1` (stereo unspecified), the half-maximal activity concentration (AC50) is 87.6 µM (active) in experiment [6] and 81.3 µM (active) in experiment [5]. Further, in experiment [4], the result was inactive.
For the compound `CC(O)C(=O)O` (stereo unspecified), the compound was called inactive in experiment [5].
Still for that read-out and setting: for `Cc1ccc(S(=O)(=O)O)c(C)c1` the value was “inactive”.
As to `Oc1cccc(O)c1`, the AC50 is 1.35 µM (active) in experiment [3] and 16.1 µM (active) in experiment [7]. Moreover, the result in experiment [4] was inactive.
Turning to `O=C(/C=C/c1ccc(O)cc1)CC(=O)/C=C/c1ccc(O)cc1`, the half-maximal activity concentration (AC50) in experiment [5] is 62.8 µM (active).
As for `OCCC(F)(F)C(F)(F)C(F)(F)C(F)(F)C(F)(F)C(F)(F)C(F)(F)C(F)(F)F`, the compound was classed as inactive in experiment [6], in experiment [4] and in experiment [5].
For the compound `CC(C)CCCCCCOC(=O)CCCCC(=O)OCCCCCCC(C)C`, the result in experiment [4] and in experiment [5] was inactive.
For `CN(C)C=O`, in experiment [1], the outcome was inactive.
As to `O=C1OC2(c3ccccc31)c1cc(Br)c(O)c(Br)c1Oc1c2cc(Br)c(O)c1Br`, in experiment [5], the compound was called inactive.
Turning to `c1ccc2c(c1)Cc1ccccc1-2`, the compound was called inactive in experiment [3], in experiment [4] and in experiment [5].
Turning to `Cc1cc(C)c(O)c(C)c1`, the compound was called inactive in experiment [4], in experiment [7] and in experiment [5].
With `CCCCCCC(=O)O`, the result in experiment [4] was inactive.
On to `CN1CCC[C@H]1c1cccnc1`, for which the result in experiment [1], in experiment [3], in experiment [4] and in experiment [5] was inactive.
In the case of `CCOC(=O)CC(O)(CC(=O)OCC)C(=O)OCC`, the result in experiment [4] and in experiment [5] was inactive.
